Results reported in ChEMBL document CHEMBL3988442, “University of Dundee, Small-Polar-MMV Screening Library” (2021).
Among all 48,000 compounds or so, about 13,000 (27%) showed an effect of 50% or more. The list shows a part of the results.

test system: Wolbachia pipientis; assay: Anti-Wolbachia Cell-Based Screen; assay type: functional; parameters: scale not given: in the data most compounds retested in dose-response had high values; conditions: 5 µM

Structure (SMILES)	Percent Effect
CCN1CCc2[nH]nc(C(=O)N3CCCC3C)c2C1.O=C(O)C(F)(F)F (centres undefined)	-0.9609%
CN1CCC(CCc2ccnc(Nc3cnccn3)c2)CC1	95.48%
CC(C)C(=O)N1CCC[C@]2(C(=O)N(C)C)CN(c3ccccn3)C[C@@H]2C1.O=C(O)C(F)(F)F	109.6%
CN(CC(N)=O)Cc1cc(Cl)cc2cccnc12	-12.39%
COc1ccc(C(C)NCc2nnc(C)s2)cc1F (centres undefined)	-18.95%
COCc1cc(CNc2cnn(CC(F)F)c2)ccc1OC	109.5%
CCC1CCCN(C(=O)Cc2csc(-c3ncccn3)n2)C1 (centres undefined)	-10.41%
O=C(COC1CCCC1)N1CCC(C(O)c2ccc(F)cc2)CC1 (centres undefined)	6.854%
COc1ccccc1[C@@H]1CN(CC(=O)N2CCCCC2)C[C@H]1C(=O)O	-14.69%
CN1C(=O)CC2(CCN(S(=O)(=O)N(C)C)CC2)c2ccccc21	-6.476%
O=C(Nc1ccccn1)C1CCN(Cc2cc3c(cc2O)OCO3)CC1	98.75%
COCc1nn(C)c2c1CN(C(=O)c1ccno1)CC2	7.505%
CO[C@@H]1CCN(Cc2c(C)noc2C)[C@@H]2CN(Cc3cccnc3)C[C@@H]21.O=C(O)C(F)(F)F.O=C(O)C(F)(F)F.O=C(O)C(F)(F)F	82.84%
CC(C)NC(=O)C1CN(C(N)=O)Cc2ccnn2C1 (centres undefined)	-7.077%
O=C(CCNc1ncccn1)NCCOc1ccc2c(c1)CCC2	1.956%
Cc1cc(C)nc(N2CCCC(Cn3cc(CN(C)C)nn3)C2)n1 (centres undefined)	5.215%
COc1cccc(COCC(=O)N2CCCC2Cn2cccn2)c1 (centres undefined)	116%
CC(c1nc(C(C)(C)C)no1)N1CCC(N2CCCC2)CC1 (centres undefined)	-1.947%
CN(Cc1ccccc1)c1ncccc1CNC1CCSCC1	-9.19%
COc1ccc(S(=O)(=O)N2CCC(OCc3ccccn3)C2)cc1Br (centres undefined)	4.781%
CC(C)[C@H]1COC(=O)N1Cc1nccn1C(C)C	-0.6769%
Cc1ccnn1CCC(=O)N1CCOC(CCc2ccccc2)C1 (centres undefined)	-2.997%
COc1ncccc1-c1cc(C(=O)NC2CC2)ccn1	1.183%
CNC(=O)[C@@H]1C[C@H](n2cc(-c3ccc(CN4CC=CC4)cc3)nn2)CN1	109.2%
Cc1csc(C2(NC(=O)NCCN3CCOCC3)CCCC2)n1	-11.69%
N#Cc1cccc(CN2CCN(C(=O)C3CCC3)[C@@H]3CS(=O)(=O)C[C@@H]32)c1	2.28%
CC(C)(C)CN1CCCC(O)(CN2CCc3[nH]ncc3C2)C1=O (centres undefined)	-1.805%
CCC(=O)N1CCC(c2nc(N3CCOCC3)ncc2S(C)(=O)=O)CC1	98.3%
Cl.O=C(c1ccnc(C2CCNCC2)c1)N1CCCOCC1	107.9%
